Data from PubChem BioAssay.

Biological target: PEG-3 (UniProt Q6IN02)
Assay: inhibition of PEG-3 promoter-driven reporter – cell-based, HeLa, luciferase, CREF/GAPDH counter-screen panel, dose response (AID 624167)
Conditions: CREF/GAPDH counter-screens; HeLa PEG-Prom luciferase reporter, overnight, run 2, dose range 1, at 100 µM (top of the series) unless noted

PEG-3, sequence (Q6IN02 whole entry, looked up): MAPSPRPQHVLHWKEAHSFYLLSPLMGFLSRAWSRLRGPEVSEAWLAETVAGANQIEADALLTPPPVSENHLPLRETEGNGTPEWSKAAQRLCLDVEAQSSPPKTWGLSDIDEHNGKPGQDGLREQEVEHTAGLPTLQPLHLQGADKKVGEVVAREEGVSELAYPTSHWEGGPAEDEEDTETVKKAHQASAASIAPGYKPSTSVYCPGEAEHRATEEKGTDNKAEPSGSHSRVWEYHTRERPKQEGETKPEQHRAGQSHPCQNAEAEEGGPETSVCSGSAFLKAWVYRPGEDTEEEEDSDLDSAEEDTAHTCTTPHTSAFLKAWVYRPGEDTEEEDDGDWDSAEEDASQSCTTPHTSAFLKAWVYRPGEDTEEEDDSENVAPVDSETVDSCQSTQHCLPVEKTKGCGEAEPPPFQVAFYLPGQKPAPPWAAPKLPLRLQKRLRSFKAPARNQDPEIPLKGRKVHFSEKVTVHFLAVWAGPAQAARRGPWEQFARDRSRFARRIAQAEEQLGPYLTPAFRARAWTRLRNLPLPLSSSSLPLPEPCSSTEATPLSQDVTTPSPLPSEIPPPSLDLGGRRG

**Q.** Which inhibition does the source give for `O=C(Nc1cccc(-c2cccc(Cl)c2)c1)C1CCN(C2CCC2)CC1` here?
**A.** The inhibition was 98.9%.

**Q.** Which inhibition does the source give for `O=C(CSc1nc(Nc2ccccc2)nc(N2CCOCC2)n1)Nc1cc(Cl)ccc1O` here?
**A.** The inhibition was 101%.

**Q.** For `O=c1[nH]c(=S)[nH]c(O)c1/C=C1\C=Nc2ccccc21`, which inhibition is on record?
**A.** Its inhibition is 100% [run 2, dose range 1, at 50 µM].

**Q.** For `COc1ccc(OC)c(Cc2cnc3nc(N)nc(N)c3c2C)c1`, which inhibition is on record?
**A.** Its inhibition is 86.7%.

**Q.** Which inhibition does the source give for `COc1ccc(-c2cc(C(=O)N(C)Cc3ccc(OC)c(OC)c3OC)c3ccccc3n2)cc1OC` here?
**A.** Its inhibition is 72.5%.

**Q.** Which inhibition does the source give for `Cc1ccc(OCC(=O)c2cc(C)n(Cc3ccco3)c2C)c([N+](=O)[O-])n1` here?
**A.** Its inhibition is 62.9%.

**Q.** Which inhibition does the source give for `CN(Cc1ccccc1F)C(=O)C(Cc1ccccc1)NC(=O)c1ccccc1` (stereo not given) here?
**A.** The inhibition was 95.1%.

**Q.** For `COc1ccc(CN(C)C(=O)c2cc(-c3ccc(C)cc3C)nc3ccccc23)c(OC)c1OC`, which inhibition is on record?
**A.** The inhibition was 102%.

**Q.** With `CCOc1ccc2nc(N(CCCN(C)C)C(=O)c3ccc(C(=O)c4ccccc4)cc3)sc2c1` as the compound, how does the inhibition read?
**A.** Its inhibition is 101%.

**Q.** Which inhibition does the source give for `CN(O)C(=S)c1ccccc1` here?
**A.** The inhibition was 78.7%.

**Q.** For `CCn1cc(CN2CCC(C(=O)Nc3cccc(-c4cccc(Cl)c4)c3)CC2)cn1`, which inhibition is on record?
**A.** Its inhibition is 98.3%.

**Q.** For `CCCCNc1c(-c2cccc(Sc3ccc(OC)cc3)c2)nc2ccccn12`, which inhibition is on record?
**A.** The inhibition was 81.9%.

System: Rat fibroblasts (CREF)
Assay: as above
Conditions: CREF/GAPDH counter-screens; run 1, dose range 1, at 100 µM (top of the series)

**Q.** For `COc1ccc2c(c1)c(=Cc1ccc(N(C)C)cc1)c1cc(-c3ccccc3)[n+](C)n12`, which inhibition is on record?
**A.** Its inhibition is 99.5%.

**Q.** Which inhibition does the source give for `Cc1ccc(C)c(S(=O)(=O)N2CCN(c3ncnc4sccc34)CC2)c1` here?
**A.** Its inhibition is 13.9%.

**Q.** With `COc1cccc2c1C(=O)c1c(O)c3c(c(O)c1C2=O)CC(O)(C(C)=NNC(=O)c1ccc(Cl)c(Cl)c1)CC3OC1CC(N)C(O)C(C)O1` (stereo not given) as the compound, how does the inhibition read?
**A.** Its inhibition is 99.3%.

**Q.** Which inhibition does the source give for `CN1OC[C@@H]2CN(S(=O)(=O)c3cccc(C(F)(F)F)c3)[C@H](c3ccc(-c4cc5ccccc5o4)cc3)C[C@@H]21` here?
**A.** Its inhibition is 17%.

**Q.** Which inhibition does the source give for `Cc1ccc(OCC(=O)c2cc(C)n(Cc3ccco3)c2C)c([N+](=O)[O-])n1` here?
**A.** Its inhibition is -20.4%.

**Q.** Which inhibition does the source give for `CN(O)C(=S)c1ccccc1` here?
**A.** Its inhibition is 0.489%.

System: Rat fibroblasts (CREF)
Assay: as above
Conditions: CREF/GAPDH counter-screens; run 2, dose range 1, at 100 µM (top of the series)

**Q.** For `COc1ccc2c(c1)c(=Cc1ccc(N(C)C)cc1)c1cc(-c3ccccc3)[n+](C)n12`, which inhibition is on record?
**A.** The inhibition was 100%.

**Q.** Which inhibition does the source give for `Cc1ccc(C)c(S(=O)(=O)N2CCN(c3ncnc4sccc34)CC2)c1` here?
**A.** Its inhibition is 74.8%.

**Q.** With `COc1cccc2c1C(=O)c1c(O)c3c(c(O)c1C2=O)CC(O)(C(C)=NNC(=O)c1ccc(Cl)c(Cl)c1)CC3OC1CC(N)C(O)C(C)O1` (stereo not given) as the compound, how does the inhibition read?
**A.** The inhibition was 98.6%.

**Q.** Which inhibition does the source give for `CN1OC[C@@H]2CN(S(=O)(=O)c3cccc(C(F)(F)F)c3)[C@H](c3ccc(-c4cc5ccccc5o4)cc3)C[C@@H]21` here?
**A.** The inhibition was 24.5%.

**Q.** Which inhibition does the source give for `Cc1ccc(OCC(=O)c2cc(C)n(Cc3ccco3)c2C)c([N+](=O)[O-])n1` here?
**A.** Its inhibition is -12.2%.

**Q.** Which inhibition does the source give for `CN(O)C(=S)c1ccccc1` here?
**A.** The inhibition was -19.9%.

Biological target: Tumor necrosis factor receptor superfamily member 10B (Homo sapiens) (UniProt O14763)
Sequence (O14763 whole entry, looked up): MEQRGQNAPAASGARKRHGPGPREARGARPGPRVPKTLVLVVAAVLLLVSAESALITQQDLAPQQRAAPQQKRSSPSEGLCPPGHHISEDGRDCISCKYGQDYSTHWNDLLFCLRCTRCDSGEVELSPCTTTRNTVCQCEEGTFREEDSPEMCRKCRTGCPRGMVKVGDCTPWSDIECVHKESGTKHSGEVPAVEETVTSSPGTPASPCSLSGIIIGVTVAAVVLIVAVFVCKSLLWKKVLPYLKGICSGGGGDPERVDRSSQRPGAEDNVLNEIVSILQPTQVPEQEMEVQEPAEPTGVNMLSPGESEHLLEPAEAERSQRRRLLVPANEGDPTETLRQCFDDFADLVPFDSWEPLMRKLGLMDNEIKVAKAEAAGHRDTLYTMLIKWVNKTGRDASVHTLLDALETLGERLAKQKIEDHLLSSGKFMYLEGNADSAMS
Assay: viability loss of caspase-8 NB7 cells with TRAIL – with/without TRAIL, luminescence panel, confirmation (AID 651596)
Conditions: NB7 neuroblastoma + caspase-8, TRAIL sensitization, NB7 Caspase-8, with TRAIL, mean of runs, at 10 µM, stronger effect = higher value

**Q.** For `Cc1ccc(C)c(S(=O)(=O)N2CCN(c3ncnc4sccc34)CC2)c1`, which activity is on record?
**A.** Its activity is 68.5%.

**Q.** For `COc1ccc2sc(-c3ccc(S(C)(=O)=O)cc3)c(C#Cc3cncn3C)c2c1`, which activity is on record?
**A.** The activity was 66.7%.

**Q.** Which activity does the source give for `CCOc1ccc2nc(N(CCCN(C)C)C(=O)c3ccc(C(=O)c4ccccc4)cc3)sc2c1` here?
**A.** The activity was 87.4%.

System: not listed separately
Assay: as above
Conditions: NB7 neuroblastoma + caspase-8, without TRAIL, NB7 Caspase-8, without TRAIL, mean of runs, at 10 µM

**Q.** With `Cc1ccc(C)c(S(=O)(=O)N2CCN(c3ncnc4sccc34)CC2)c1` as the compound, how does the activity read?
**A.** Its activity is 69%.

**Q.** For `COc1ccc2sc(-c3ccc(S(C)(=O)=O)cc3)c(C#Cc3cncn3C)c2c1`, which activity is on record?
**A.** The activity was 34.3%.

**Q.** With `CCOc1ccc2nc(N(CCCN(C)C)C(=O)c3ccc(C(=O)c4ccccc4)cc3)sc2c1` as the compound, how does the activity read?
**A.** Its activity is 98.2%.
